Assay results: PubChem BioAssay (EPA / NIEHS)
The source made the active and inactive calls. How the source made its calls: active means hit-call score of the fitted dose curve at least 0.9, where 1 is the maximum; inactive means score below 0.9.

Experiment: APR_HepG2_MitoticArrest_72hr: Apredica 72-hour HepG2 Assay for Mitotic Arrest (AID 2282918)
Conditions: high-content imaging, actives raise or lower the signal
Description: APR_HepG2_72hr is a cell-based, multiplexed-readout assay that uses HepG2, a human liver cell line, with measurements taken at 72 hours after chemical dosing in a 384-well plate.APR_HepG2_MitoticArrest_72hr is one of 10 assay component(s) measured or calculated from the APR_HepG2_72hr assay. It is designed to make measurements of cell phenotype, a form of morphology reporter, as detected with fluorescence intensity signals by HCS Fluorescent Imaging technology.Data from the assay component APR_HepG2_MitoticArrest_72hr was analyzed into 1 assay endpoint. This assay endpoint, APR_HepG2_MitoticArrest_72hr, was analyzed with bidirectional fitting relative to DMSO as the negative control and baseline of activity. Using a type of morphology reporter, measures of protein for gain or loss-of-signal activity can be used to understand the signaling at the pathway-level as they relate to the gene . Furthermore, this assay endpoint can be referred to as a primary readout, because this assay has produced multiple assay endpoints where this one serves a signaling function. To generalize the intended target to other relatable targets, this assay endpoint is annotated to the cell cycle intended target family, where the subfamily is arrest.
Cells were treated with dimethyl sulfoxide (DMSO) as a solvent control at a final concentration of 0.5% v/v or with compounds in DMSO with a resulting final DMSO concentration of 0.5% v/v. Compound treatment was done at concentrations of 0.39, 0.78, 1.56, 3.12, 6.24, 12.5, 25, 50, 100, and 200 uM in duplicate on each plate. Cells were treated with compounds for 1, 24, or 72 hr. Carbonyl […] m-chloro-phenylhydrazone (CCCP) and taxol were used as positive controls for mitochondrial function and cytoskeletal stability, respectively; DMSO served as the negative control for this experiment. Cells were fixed by the direct addition of 50 uL formaldehyde in Hank's Balanced Salt Solution (HBSS) to a final concentration of 3.7%. After incubation in the fixation medium for 30 min at room temperature (293-298 K), cells were rinsed twice with HBSS and treated with cell permeabilization buffer (16 uL of 0.5% Triton X-100) for 10 min at room temperature (293-298 K) before labeling. For mitochondrial membrane potential and mitochondrial measurements, pre-fixed cells were incubated with 50 uL of MitoTracker Red CMXRos (Invitrogen) at a concentration of 250 nM for 30 min before fixation. In the remaining cases, post-fixed cells were labeled by incubation with a multiplexed mixture of primary antibodies in HBSS for 60 min at room temperature (293-298 K) to detect immunoreactivity of c-Jun (1:500), phospho-histone H3 (1:100), phospho-histone H2A.x (1:200), p53 (1:400), alpha-tubulin (1:200) and Hoechst 33342 (2 ug/mL). Cells were labeled for multiplexed imaging on two separate plates: a) Hoechst 33342, MitoTracker Red, phospho-histone H3, and alpha-tubulin, and b) Hoechst 33342, phospho-histone H2A.x, and c-Jun. A final rinse with HBSS (50 uL) was performed before analysis. The primary and secondary antibodies for the proteins were phospho-histone H3 (rabbit anti-phospho-histone H3 and FITC-donkey anti-rabbit IgG), phospho-histone H2A.x (mouse anti-phospho-histone H2A.x and FITC-donkey anti-mouse IgG), c-Jun (rabbit anti-phospho-c-Jun and Cy3-donkey anti-rabbit IgG), p53 (sheep anti-p53 and Cy5-donkey anti-sheep IgG), alpha-tubulin (mouse anti-alpha-tubulin and Cy5-donkey anti-mouse IgG). These antibodies are available as the CellCiphr HepG2 assay kit (Millipore).Digital images of each well were captured using a Cellomics ArrayScan VTI (Thermo Scientific Cellomics) (0.8 NA objective, 0.63x optical coupler, and XF-93 filter set) at 20x magnification. The images were acquired using the autofocus feature of the ArrayScan instrument, which entails the following steps. First, the camera focuses on channel 1 (Hoechst 33342), where nuclei are identified. Second, a Z offset of 1 um is used for capturing mitochondria (MitoTracker Red). […]

| Compound | outcome | AC50 |
| --- | --- | --- |
| CCOP(=O)(OCC)Oc1cc(C)nc(C(C)C)n1 | inactive | – |
| CCC(=NOC/C=C/Cl)C1=C(O)CC(C2CCOCC2)CC1=O (stereo not given) | inactive | – |
| CCOP(=O)(NC(C)C)Oc1ccc(SC)c(C)c1 (stereo not given) | inactive | – |
| CCOP(=S)(OCC)Oc1cc(C)nc(C(C)C)n1 | inactive | – |
| Nc1c(Cl)cc([N+](=O)[O-])cc1Cl | inactive | – |
| CN(C)C(=O)Nc1cccc(C(F)(F)F)c1 | inactive | – |
| CON=C(C(=O)OC)c1ccccc1CON=C(C)c1cccc(C(F)(F)F)c1 | inactive | – |
| FC(F)C(F)(F)OCC(Cn1cncn1)c1ccc(Cl)cc1Cl (stereo not given) | – | 100 µM (active) |
| CC(C)=CC1C(C(=O)OCN2C(=O)C3=C(CCCC3)C2=O)C1(C)C (stereo not given) | inactive | – |
| CCCOc1nn(C(=O)NS(=O)(=O)c2ccccc2C(=O)OC)c(=O)n1C | inactive | – |
| O=c1ccc(=O)[nH][nH]1 | inactive | – |
| CNC(=O)ON=C(C)SC | inactive | – |
| CC(C1CC1)C(O)(Cn1cncn1)c1ccc(Cl)cc1 (stereo not given) | inactive | – |
| CCOP(=S)(OCC)Oc1ccc([N+](=O)[O-])cc1 | inactive | – |
| CCOP(=S)(OCC)OC(Cl)C(Cl)(Cl)Cl (stereo not given) | inactive | – |
| CC(COc1ccc(Oc2ccccc2)cc1)Oc1ccccn1 (stereo not given) | inactive | – |
| Cc1ccn2nc(S(=O)(=O)Nc3c(F)cccc3F)nc2n1 | inactive | – |
| CN(C)NC(=O)CCC(=O)O | inactive | – |
| S=C1NCCN1 | inactive | – |
| CCCCOC(=O)c1ccccc1C(=O)O | inactive | – |

| Compound | outcome | AC50 |
| --- | --- | --- |
| CCOP(=S)(OCC)SCCSCC | inactive | – |
| Cc1nn(-c2cc(NS(C)(=O)=O)c(Cl)cc2Cl)c(=O)n1C(F)F | inactive | – |
| COP(=O)(OC)SCn1c(=O)oc2cc(Cl)cnc21 | – | 68.3 µM (active) |
| C#CCC1=C(C)C(OC(=O)C2C(C=C(C)C)C2(C)C)CC1=O (stereo not given) | inactive | – |
| CCOP(=O)(SC(C)CC)N1CCSC1=O (stereo not given) | inactive | – |
| CCc1cccc(CC)c1N(COC)C(=O)CCl | inactive | – |
| CSc1nnc(C(C)(C)C)c(=O)n1N | inactive | – |
| Cc1cc(C2CC2)nc(Nc2ccccc2)n1 | – | 70.1 µM (active) |
| CC1(C(=O)Nc2ccc(O)c(Cl)c2Cl)CCCCC1 | inactive | – |
| Nc1nc(N)nc(NC2CC2)n1 | inactive | – |
| CCCSP(=O)(OCC)Oc1ccc(Br)cc1Cl (stereo not given) | inactive | – |
| CC(Oc1cccc(Cl)c1)C(=O)O (stereo not given) | inactive | – |
| CCCCSP(=O)(SCCCC)SCCCC | inactive | – |
| CNC(=O)Oc1cccc2c1OC(C)(C)O2 | inactive | – |
| CCCOCC(=Nc1ccc(Cl)cc1C(F)(F)F)n1ccnc1 | inactive | – |
| CNC(=O)ON=C(SC)C(=O)N(C)C | inactive | – |
| O=C(O)c1cc(Oc2ccc(C(F)(F)F)cc2Cl)ccc1[N+](=O)[O-] | inactive | – |
| C#CC(C)(C)NC(=O)c1cc(Cl)cc(Cl)c1 | inactive | – |
| CCCCOC(=O)[C@@H](C)Oc1ccc(Oc2ccc(C#N)cc2F)cc1 | inactive | – |
| CC(=NC#N)N(C)Cc1ccc(Cl)nc1 | inactive | – |
